# The sample as a whole holds a higher share of hits than the screen did.
# ALOX12 inh: ALOX12 (human) lipoxygenase inhibition | P18054 | purified 12hLO, xylenol orange hydroperoxide absorbance | Potency, µM (titrated, usually from 108 µM), for the others: at the top dose activity change, negative = inhibition, hits mostly inhibitors | actives 1.1% (n = 580,000) | AID 1671190; also: potency is read from the fitted curve at half-maximal effect
# Target sequence (P18054 whole entry, looked up): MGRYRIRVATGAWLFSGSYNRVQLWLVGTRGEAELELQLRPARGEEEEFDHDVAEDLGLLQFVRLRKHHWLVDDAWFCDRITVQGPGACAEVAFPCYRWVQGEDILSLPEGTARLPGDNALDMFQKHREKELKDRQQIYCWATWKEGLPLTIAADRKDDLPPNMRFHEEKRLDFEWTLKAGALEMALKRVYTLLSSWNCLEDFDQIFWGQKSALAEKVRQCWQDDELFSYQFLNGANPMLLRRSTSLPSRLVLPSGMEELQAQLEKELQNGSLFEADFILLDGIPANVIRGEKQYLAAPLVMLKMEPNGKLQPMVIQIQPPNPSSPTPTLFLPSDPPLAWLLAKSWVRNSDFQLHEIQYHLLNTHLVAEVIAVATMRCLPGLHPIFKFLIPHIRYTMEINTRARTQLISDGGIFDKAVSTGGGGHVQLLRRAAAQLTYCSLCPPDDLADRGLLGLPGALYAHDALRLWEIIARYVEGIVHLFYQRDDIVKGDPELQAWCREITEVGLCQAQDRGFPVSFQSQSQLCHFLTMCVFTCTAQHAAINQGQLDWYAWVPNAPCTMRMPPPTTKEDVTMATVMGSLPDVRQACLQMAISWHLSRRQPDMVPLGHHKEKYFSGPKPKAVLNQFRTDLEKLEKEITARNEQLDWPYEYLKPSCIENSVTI
#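 Purified human 12hLO (150 nM final) in 25 mM Hepes, 0.01% Triton X-100, pH 7.0 was preincubated 15 min at room temperature with compound. Then 40 uM arachidonic acid was added, 30 min. Hydroperoxide was read by Fe-XO absorbance ratio 573/405 nm.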
# HT1080 IDH1KD tx: kills HT-1080 cells with IDH1 knockdown; actives 2% (n = 360,000); Potency, µM (highest dose often 46.1 µM), without a hit: top-dose activity, negative = toxicity, usual class: cytotoxic; HT-1080 IDH1 knockdown viability, ATP luminescence, 48 h;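 also: potency is read from the fitted curve at half-maximal effect; 0% = DMSO wells and -100% = cell-free medium wells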
#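 Viability of IDH1-knockdown HT-1080 fibrosarcoma cells was assessed by CellTiter-Glo after 48 h at 37 °C with titrated compound; concentration-effect curves were classified by fit quality and response size.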
# TDP1 cell CPT: growth inhibition of DT40 Tdp1-/-;hTDP1 cells with camptothecin (screen for TDP1 inhibitors) | chicken DT40 Tdp1-/-;hTDP1 cells + 20 nM CPT, ATP luminescence, 48 h | Potency, µM (highest dose often 46.2 µM), inactives show at the top dose activity change, negative = growth inhibition, hits mostly inhibitors | actives 12% (n = 420,000) | AID 686979; also: potency is read from the fitted curve at half-maximal effect; nearly all actives have a fitted effect of over 55% in size
#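 Chicken DT40 Tdp1-/- cells stably complemented with human TDP1 were seeded at 400 cells/well in medium containing 20 nM camptothecin, exposed to pin-transferred compounds, and grown at 37 °C for at least 48 hr. Viability was read as ATP luminescence.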
# HT1080NT lethal: kills 2HG-producing HT-1080-NT fibrosarcoma cells; actives 1.6% (n = 360,000); HT-1080-NT fibrosarcoma viability, CellTiter-Glo ATP luminescence, 48 h; Potency, µM (top dose mostly 46.1 µM), for the others: at the highest dose activity, negative = less viability, hits mostly cytotoxic; AID 686970;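 also: NT is the 2HG producing partner of a matched IDH1 knockdown line; potency is read from the fitted curve at half-maximal effect; 0% = DMSO-treated cells and -100% = media-only wells without cells; nearly all actives have a fitted effect of over 55% in size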
#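 Viability by CellTiter-Glo luminescence after 48 h compound exposure at 37C of HT-1080-NT cells (750/well, RPMI, 5% FBS). % activity scaled between DMSO wells and medium-only wells, then curve-fitted and categorized by curve class.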
# IL1B secr inh: inflammasome signaling inhibition, IL-1 beta readout; THP-1 LPS/ATP IL-1B secretion, AlphaLISA, 16 h; hits give low values; actives 4.7% (n = 360,000); AID 743279; activity change, % at 57.5 µM; in the data active = activity change below about -50%; inconclusive = mostly about -30% to -49%
#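 Secreted IL-1B measured by AlphaLISA bead assay after 16 h compound exposure of THP-1 cells; compounds (final up to 57.5 uM) added 1 h before LPS (250 ng/mL) and ATP (1.25 mM) stimulation; lower signal means less secretion.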
# DT40 TDP1 no CPT: qHTS for Inhibitors of human tyrosyl-DNA phosphodiesterase 1 (TDP1): qHTS in cells in absence of CPT; DT40 Tdp1-/- hTDP1 cells, no CPT, ATP luminescence, 48 h; Potency, µM (doses to about 46.2 µM), without a hit: at the top dose activity change, negative = growth inhibition, hits mostly inhibitors; actives 15% (n = 420,000); also: potency is read from the fitted curve at half-maximal effect; nearly all actives have a fitted effect of over 55% in size
#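 A cellular qHTS used chicken DT40 cells lacking endogenous Tdp1 but carrying stably transfected human TDP1. Compounds were applied without camptothecin, and cell growth kinetics were judged by ATP-dependent luminescence after ≥48 hr.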
# * = called active by the depositor; i = inactive; ? = inconclusive; . = no result given; [ ] = another dose, or the depositor's remark. Unless noted, calls follow the shape of the dose curve; as a rule, active = well fitted curve in the direction sought with a large enough effect; inconclusive = small, poorly fitted or top-dose-only effect, or another doubt; inactive = no such curve, though single readings can be large; an effect the other way counts as inactive or inconclusive. Unless noted, % is scaled to controls: 0 for no effect and ±100 for the full control effect.
SMILES,ALOX12 inh,HT1080 IDH1KD tx,TDP1 cell CPT,HT1080NT lethal,IL1B secr inh,DT40 TDP1 no CPT
C/C(=N\NC(N)=S)C12CC3CC(CC(C3)C1)C2,?,6.3µM*,23µM*,5µM*,?,15µM*
O=C1CO[C@H]2CN(Cc3ncc[nH]3)C[C@H]2N1Cc1ccccn1,114%[176 µM],.,.,.,.,.
CCCCCn1c(=O)c(C(=O)Nc2cccc(C)c2)c(O)c2ccccc21,15%,0%,-10%,10%,0,4.6µM*
CCOc1ccc(N2C(=O)/C(=C/c3ccco3)C(=O)NC2=S)cc1,.,-7%,-14%,-11%,0,0%
CCCCCC(=O)N[C@@H](c1ccccc1)[C@@H](O)C(=O)O[C@H]1C[C@@]2(O)[C@@H](OC(=O)c3ccccc3)C3[C@](C)(C(=O)[C@H](O)C(=C1C)C2(C)C)[C@@H](OC1OCC(O)C(O)C1O)C[C@H]1OC[C@@]31OC(C)=O (some centres not stated),18%,1.8µM*,1.2µM*,2.6µM*,44,0.58µM*
COc1ccc(-c2cc([C@H]3CN4CC[C@H]3C[C@@H]4CNC(=O)CCCC(=O)O)n(C)n2)cc1,28%,.,.,.,.,.
Clc1ccc(C2NCc3ccccc3-n3cccc32)cc1 (configuration not stated),-29%,.,.,.,.,.
CC(Cc1ccccc1)NC(=O)C(c1ccc(N)cc1)c1ccc(N)cc1 (configuration not stated),0%,3%,12µM*,23%,0,?
CC(=O)OC1CC2(O)[C@@H]3CCC4CC(OC5CC(O)C(OC6CC(O)C(OC7CC(O)C(O)C(C)O7)C(C)O6)C(C)O5)CCC4(C)[C@H]3CCC2(C)C1C1=CC(=O)OC1 (some centres not stated),-66%,.,.,.,.,.
O=C(c1ccncc1)N1CC2CCC(C1)N2Cc1cccs1,0%[6.33 µM],.,.,.,.,.
N#CC1(c2ccccc2)CCN(C(=O)c2cn(-c3ccccc3)nn2)CC1,19%,.,.,.,.,.
CCCCn1c(C)c(C(=O)OCC)c2cc(OC)ccc21,8%,.,.,.,.,.
O=c1c2ccccc2nc(/C=C/c2ccc(F)cc2)n1-c1ccccn1,.,15%,?,35%,7,18µM*
Cc1ncc2c(n1)C[C@@H]1CC[C@H]2N1C(=O)COc1ccccc1,20%,.,.,.,.,.
CC(NC1CCCCC1)C(O)C12CC3CC(CC(C3)C1)C2 (configuration not stated),3%,?,18µM*,?,-55*,16µM*
Cc1ncc2c(n1)C[C@@H]1CC[C@H]2N1C(=O)NC(C)C,37%,.,.,.,.,.
COc1cccc(/C=C2\N=C(c3cncc(Br)c3)OC2=O)c1,-14%,13%,?,12%,10,23µM*
O=C(O)c1ccc(/C=C/c2nc3ccccc3c(=O)n2-c2ccc(Br)cc2)cc1,-32%,-20%,-29%,-5%,?,?
Cc1c(-c2cccc(Cl)c2)nc2ccccc2c1C(=O)N1CCC2(CC1)OCCO2,73%,?,21µM*,-8%,i,?
C#C[C@]1(O)CCC2C3C(=O)C=C4C(Cl)=CCC[C@]4(C)C3CC[C@@]21C (some centres not stated),-4%,33µM*,16µM*,10µM*,-90*,10µM*
CN(CC1CCCCC1)C1CCc2ccccc2C1 (configuration not stated),5%[176 µM],.,.,.,.,.
CCc1ccc(CNCCc2ccc(F)cc2)cc1,-23%,-22%,?,-27%,-83*,?
C[S+](=O)([O-])N1C2CCC1CN(Cc1cccnc1)C2,5%[12.5 µM],.,.,.,.,.
CCOC(=O)Cn1c(=O)oc2cc(S(=O)(=O)Nc3c(C)cc(C)cc3C)ccc21,-3%,?,?,?,-10,?

# Source: PubChem BioAssay
